# Measured values published in ChEMBL document CHEMBL4513216, “Probing the Open Global Health Chemical Diversity Library for Multistage-Active Starting Points for Next-Generation Antimalarials” (ACS Infect Dis, 2020).
# In all, about 65,000 compounds went through this assay and about 2,100 (3.2%) showed an effect of 50% or more. The median lay at about -52%. The full list was thinned out, with strong results kept by preference.
# System: Plasmodium falciparum
# Assay: Screen against P. falciparum Asexual Blood Stage (ABS), at 5uM
# Format: functional, Dd2
# Conditions: tested at 5 uM
row,SMILES,INHIBITION
1,Cn1cc(N2C[C@@H]3CN(Cc4ccccn4)C[C@@H]3C2=O)cn1,-120%
2,Cc1cccnc1CC(C)NC1Cc2ccccc2C1 (stereo unspecified),89.2%
3,COc1ccc(C(=O)C2CCCN(Cc3ccccc3O)C2)c(OC)c1 (stereo unspecified),-55.9%
4,c1cncc(CO[C@H]2CN(Cc3ccco3)[C@@H]3COC[C@H]23)c1,-14.4%
5,Cn1cnc(S(=O)(=O)N2CC3(CCN(Cc4ccncc4)C3)C2)c1,-29.2%
6,CCC(O)Cn1cc(C2=CCN(Cc3cc(O)nc(C)n3)CC2)cn1 (stereo unspecified),-24.6%
7,Cn1nc(-c2cccs2)cc1[C@H]1CN2CC[C@H]1C[C@@H]2CNS(C)(=O)=O,-60.1%
8,O=C(c1csc(-c2ncccn2)n1)N1CCN2CCCCC2C1 (stereo unspecified),-32.7%
9,Cc1cc(Oc2ccc(NC(=O)C3CC3)cc2)cc(C2CCNCC2)n1,87.8%
10,COc1cccc(CNC(C)C)c1OCc1ccc(C)cc1,73.7%
11,O=C1N(CCCc2ccccc2)CCCC1(O)CNCC1CCCCC1 (stereo unspecified),72.4%
12,Cc1nc(C2(NCc3cccc(F)c3F)CCCCC2)no1,-42.2%
13,COC(=O)c1ccc(C2SCC(=O)Nc3c2cnn3C2CCCC2)cc1 (stereo unspecified),-86.9%
14,O=C1CO[C@@H]2CN(Cc3cccs3)C[C@H]2N1Cc1cccnc1,-28.4%
15,CCCS(=O)(=O)N1CCN(CCOC)c2nc(C)ccc2C1,-87%
16,N#CC1(c2ccccc2)CCN(C(=O)CN2C(=O)CCNC2=O)CC1,-90.6%
17,O=C(c1nn(-c2ccccc2F)cc1O)N1CCC2(CC1)OCCO2,-12.3%
18,CCN(C)C[C@@H]1CN(S(=O)(=O)c2cccc(Cl)c2)C[C@@H]1CO,75.3%
19,COc1cccc(Nc2nc(N3CCCC3)nc3c2CNCC3)c1,85.7%
20,CCOC(=O)[C@@H]1[C@@H](c2ccccc2)CN2CCN(S(C)(=O)=O)C[C@H]12,-73.1%
21,CCc1noc(C(C)N2CCN(C)CC2)n1 (stereo unspecified),-21%
22,O=C(C1CCOCC1)N1C[C@H]2CNC[C@H]2C1,52.6%

row,SMILES,INHIBITION
1,COCC(=O)NC[C@H]1C[C@@H]2CCN1C[C@@H]2CN(C)c1ccccc1,-64.8%
2,CN(CCCO)Cc1cc(Cl)ccc1OCC(O)CN1CCCCCC1 (stereo unspecified),90.7%
3,Fc1cnc(N2CCO[C@H]3CN(CC4CCCCC4)C[C@H]32)nc1,34.2%
4,CC(c1cccc(O)c1)N(C)S(=O)(=O)c1cccnc1 (stereo unspecified),71.4%
5,CCN1CCC2(CC1)C(=O)Nc1ccc(C(=O)NC)cc12,-38.9%
6,Cc1cn2nc(N3CCCC3CC(C)(C)C)sc2n1 (stereo unspecified),71.6%
7,CN1CCN(CC(NCc2ccc(F)c(F)c2)c2ccccc2)CC1 (stereo unspecified),83.8%
8,CO[C@@H]1CCN(S(=O)(=O)N(C)C)[C@@H]2CN(Cc3cccnc3)C[C@@H]21,-88.2%
9,Cc1oncc1C(=O)N1CC[C@H]2[C@H]1CCN2Cc1ccccn1,-23.4%
10,Cc1nnc([C@@H]2C[C@H]3CN(C4CCC4)C[C@H]3O2)[nH]1,-81.6%
11,Cc1[nH]c2ccc(CNC3CCN(Cc4ccccn4)CC3)cc2c1C,93.6%
12,NC(=O)CN1CCCN(C(=O)Cc2ccc3ccccc3c2)CC1,-22.8%
13,CCn1ccnc1CN1CCCC(CO)(Cc2cccc(Cl)c2)C1 (stereo unspecified),76.8%
14,CCS(=O)(=O)N1CCN(CC2CC2)c2ncccc2C1,-94.6%
15,c1ccc(Sc2ccc3c(c2)OCO3)c(CNC2=NCCN2)c1,83.7%
16,N#Cc1ccc(C(=O)NS(=O)(=O)c2ccc(C#N)c(Cl)c2)cc1,-1%
17,O=C1[C@H]2CN(C3CCOCC3)C[C@H]2CN1Cc1ccncc1,-33.5%
18,Cc1ccc([C@]2(O)CC[C@H]3CN(Cc4ccccc4F)C[C@H]32)nc1,20.6%
19,COc1cccc(CNCc2ccccc2Cl)c1O,77%
20,NCC1CCCN(c2nc(-c3ccccc3)nc3c2CCNCC3)C1 (stereo unspecified),85.9%
21,CCOC(=O)N1CCC2(CCNC2)C1 (stereo unspecified),-85.4%
22,CC(C)CN1CCC(NCCNc2cccnc2)CC1,79.1%

row,SMILES,INHIBITION
1,CCN1CCNC(=O)C12CCN(C(=O)Cc1ccccn1)CC2,-95%
2,c1c[nH]c2nc(C3CCNCC3)nc-2c1,-162%
3,O=C1CSC(c2ccsc2)c2c(n(C3CCCC3)[nH]c2=O)N1 (stereo unspecified),-94.4%
4,CC1COC2(CCN(C(=O)c3ncoc3C(C)C)CC2)O1 (stereo unspecified),-69.9%
5,O=C(CN1CCCC(c2ccn[nH]2)C1)Nc1nc2c(s1)CCC2 (stereo unspecified),89.2%
6,CC(C)CNC(=O)N1C[C@H]2CCN[C@H]2C1,14%
7,Cc1ccc(C(=O)N2C[C@@H]3CCCO[C@@H]3[C@H](N3CCCC3)C2)cn1,-108%
8,CN(C[C@@H]1CCC[C@@H]2CN(Cc3cccnc3)C[C@@H]21)C1CC1,56.5%
9,O=C(c1ccc2c(c1)COC2)N1CCC(Nc2ccccc2)CC1,-162%
10,c1ccc(CO[C@H]2CC[C@H]3[C@H]2OCCN3Cc2nccs2)nc1,-8.49%
11,Cc1nc(O)cc(CN2CC=C(c3cnn(C(C)(C)C)c3)CC2)n1,-58.8%
12,Cc1ccc(N2C[C@@H]3CN(Cc4ccsc4)CCO[C@@H]3C2)nn1,-56.6%
13,CN(C)CCN(Cc1ccco1)C(=O)Cc1cn2ccsc2n1,-5.56%
14,CN1CCN2C(=O)N(C3CCCCC3)C[C@H]2C1,-52.1%
15,O=C(C1CCCC1)N1C[C@H]2CNC[C@H]2C1,-5.05%
16,Cc1cnc(N2CCC3(CCCCN3C)C2)nc1 (stereo unspecified),-23.5%
17,Cn1cc(CNC2CC3(CCN(CC4CC4)CC3)c3ccccc32)cn1 (stereo unspecified),87.6%
18,O=C(c1ccsc1)N1CCN2C[C@H](OCc3ccccn3)C[C@H]2C1,-131%
19,c1ccc(-c2ncc3c(n2)C2(CCN(CC4CC4)C2)COC3)cc1 (stereo unspecified),32%
20,CCc1ocnc1C(=O)N1CCC2(CC1)OCC(C)O2 (stereo unspecified),-79.3%
21,COc1ccccc1C1(CNCc2cccc(O)c2)CCOCC1,82.8%
22,CC(C)(C)n1ncc2c1NC(=O)CSC2c1ccc2c(c1)OCCO2 (stereo unspecified),-24.5%

row,SMILES,INHIBITION
1,Cc1nc(C)c(CC(=O)N2C[C@H]3CC[C@@H](C2)N(CC2CC2)C3)s1,-79.3%
2,CCN(CC)C(=O)c1ccc(NC(=O)CNc2ccc(Br)cc2F)cc1,-171%
3,CC(Cc1ccccc1Br)NC(=O)CCS(C)(=O)=O (stereo unspecified),-38.5%
4,COc1ccccc1CCN(C)Cc1nc(N)nc(N(C)C)n1,69.9%
5,CS(=O)(=O)N1CCC2(CCCN(Cc3ccccn3)C2)CC1,-200%
6,Cc1cccc(CN2C[C@@H]3COC[C@]3(COc3cccnc3)C2)n1,-77.5%
7,NC(=O)C1CN(C(=O)Nc2cc(Cl)cc(Cl)c2)CCO1 (stereo unspecified),84.9%
8,O=C(NC[C@]12COC[C@H]1CN(Cc1cccnc1)C2)C1CCC1,-49.9%
9,O=C(Nc1ccccc1)[C@H]1CN2CC[C@H]1C[C@@H]2Cn1cc(CCO)nn1,-52.4%
10,Cc1ncsc1CN1C[C@@H]2CN(Cc3cccnc3)CCO[C@@H]2C1,-49.8%
11,COC[C@]12COC[C@H]1CN(Cc1ccc3ccccc3n1)C2,-29.2%
12,c1ccc(-c2cc(CN3C[C@H]4CC[C@@H](C3)N(CC3CCC3)C4)on2)cc1,88.4%
13,NCCn1nc(C2CCN(Cc3ccccc3)C2)c2nccnc21 (stereo unspecified),80.4%
14,O=C(c1ccncc1)N1C[C@@H]2OCCN(CCN3CCCC3)[C@@H]2C1,-29.2%
15,Cc1ccc(OCc2occc2C(=O)N2CCCCC(N)C2)cc1 (stereo unspecified),77.5%
16,Cn1cc(C2=CCN(CCC(=O)NCc3ccc(Cl)cc3)CC2)cn1,5%
17,CC(C)OCCNC1(c2ccc(Cl)cc2)CCOCC1,37.7%
18,Cc1ccsc1CN1C[C@@H]2CN(Cc3cccnc3)CCO[C@@H]2C1,-28.4%
19,Cc1ccc(CN2CC3(CCN(C(=O)c4cccnc4)C3)C2)o1,-143%
20,Cc1nc(CN2CCOC3(CCCC3)C2)oc1C,-101%
21,CCOC(=O)N1CC2(CCNCC2)c2cc(Cl)ccc21,78%
22,COc1ccc(C(=O)NCCCOC(C)c2ccccc2)c(OC)c1 (stereo unspecified),78.9%

row,SMILES,INHIBITION
1,CCc1[nH]c(C2(N)CCCCC2)nc(=O)c1C,-30.6%
2,Cc1nc(C2CCNCC2)cc(N(C)Cc2cc3cc(F)ccc3[nH]2)n1,75.9%
3,O=C(c1ccncc1)N1CCN2C[C@H](Oc3cccnc3)C[C@H]2C1,-77%
4,O=C(C1CCCCC1)N1CCC2(CC1)OCCO2,-149%
5,O=C(C1CC1)N1CC2(CCNCC2)C1,-76.2%
6,CCC(CNC1CCN(C(=O)N(C)C)CC1)Oc1ccccc1C (stereo unspecified),73.2%
7,CC(C)N1CCc2c(CN(C)Cc3ccco3)cncc2C1,-16.1%
8,c1cc(COC[C@@H]2CCC[C@@]23CNCCO3)ccn1,7.1%
9,c1ccc(O[C@@H]2CN(Cc3nccs3)[C@@H]3CCCO[C@@H]32)nc1,-4.8%
10,CC(C)C1CN(c2cccc(C#N)n2)CCCN1Cc1ccc(F)cc1 (stereo unspecified),91.3%
11,CCN(CC)C[C@H]1CN2CC[C@H]1C[C@@H]2CNC(=O)Nc1ccsc1,8.11%
12,CCO[C@H]1CN(CC2CC2)[C@@H]2CCCO[C@H]12,-82.9%
13,Cc1nc(CN(C)C)cc(N2CCCC(COc3ccc(F)cc3)C2)n1 (stereo unspecified),86.4%
14,COc1ccc(CN2CCNC(=O)CC2)cc1SC(F)(F)F,74.5%
15,CN(C)c1nccc(N2CCO[C@H]3CN(Cc4ccsc4)C[C@H]32)n1,69.7%
16,COc1ccc(CNC(=O)C2=NN(c3ccc(C)cc3)C(=O)CN2)cc1,75%
17,CC(=O)N1CC[C@H]2N(C)CC[C@@]2(C(=O)Nc2cccnc2)CC1,-36%
18,CCc1c(C)sc2ncnc(N3CC[C@@H](N4CCC(O)CC4)[C@H](O)C3)c12,75.5%
